Tested on: Vero E6 infected with SARS-CoV-2
Test: inhibition of SARS-CoV-2 cytopathic effect; higher = more antiviral protection, active = above 15
Conditions: 48 h

Row | SMILES | inhibition of SARS-CoV-2 cytopathic effect (1 nM) | inhibition of SARS-CoV-2 cytopathic effect (8.33 nM) | inhibition of SARS-CoV-2 cytopathic effect (100 nM) | inhibition of SARS-CoV-2 cytopathic effect (833.33 nM) | inhibition of SARS-CoV-2 cytopathic effect (10000 nM)
1 | CCCc1c(OCCCCc2nnn[nH]2)ccc(C(C)=O)c1O [tomelukast] | -8.82% (inactive) | -9.23% (inactive) | -10% (inactive) | -8.13% (inactive) | -6.02% (inactive)
2 | O=C1c2ccccc2-c2n[nH]c3cccc1c23 [pyrazolanthrone] | -4.36% (inactive) | 0.82% (inactive) | -1.61% (inactive) | -1.07% (inactive) | -5.91% (inactive)
3 | COc1cc2c(CCNC(C)=O)c[nH]c2cc1Cl [6-chloromelatonin] | 0.92% (inactive) | 0.78% (inactive) | -1.78% (inactive) | 4.57% (inactive) | -13.2% (inactive)
4 | C[S+]([O-])c1ccc(-c2nc(-c3ccc(F)cc3)c(-c3ccncc3)[nH]2)cc1 (stereo not given) | -0.95% (inactive) | 1.29% (inactive) | -1.08% (inactive) | -1.33% (inactive) | 4.9% (inactive)
5 | Oc1cc(CNC(=S)/C=C/c2cc(O)c(O)c(Br)c2)cc(O)c1O | 0.9% (inactive) | 0.99% (inactive) | 2.87% (inactive) | 5.44% (inactive) | 19.8% (active)
6 | CO/N=C(\C(=O)N[C@@H]1C(=O)N2C(C(=O)O)=C(CSC(=O)c3ccco3)CS[C@H]12)c1csc(N)n1 | -0.19% (inactive) | -0.66% (inactive) | -1.18% (inactive) | -0.09% (inactive) | -0.18% (inactive)
7 | COc1ccc(N2CCOCC2)c2sc(NC(=O)N3CCC(C)(O)CC3)nc12 [tozadenant] | 1.95% (inactive) | 8.03% (inactive) | -0.04% (inactive) | -0.08% (inactive) | -2.66% (inactive)
8 | O=C(O[C@H]1C[N+]2(CCCOc3ccccc3)CCC1CC2)C(O)(c1cccs1)c1cccs1 [aclidinium] | -0.75% (inactive) | -1.25% (inactive) | -2.4% (inactive) | 1.93% (inactive) | 1.6% (inactive)
9 | O=C(O)c1ccccc1Nc1cccc(OCc2ccc3ccccc3n2)c1 | -0.27% (inactive) | 2.38% (inactive) | 0.56% (inactive) | 0.3% (inactive) | -0.51% (inactive)
10 | CCNC(=O)Nc1ccc(-c2nc3c(c(N4CCOC[C@@H]4C)n2)CCN(C2COC2)C3)cc1 | 0.65% (inactive) | -0.06% (inactive) | -0.8% (inactive) | 0.29% (inactive) | -0.84% (inactive)
11 | CCCCCCCCCCCCCCCC(=O)O[C@@H]1[C@@H](O)[C@@H](O)[C@@H]([C@H](NC(=O)[C@@H]2C[C@@H](CCC)CN2C)[C@H](C)Cl)O[C@@H]1SC [clindamycin-palmitate] | -0.87% (inactive) | -2.61% (inactive) | -3.02% (inactive) | -0.74% (inactive) | -3.94% (inactive)
12 | COc1ccccc1OCC(O)CNC(C)C (stereo not given) [moprolol] | -0.33% (inactive) | -2.22% (inactive) | -0.82% (inactive) | -3.01% (inactive) | -2.72% (inactive)
13 | CC(=O)OCC1=C(C(=O)O)N2C(=O)[C@@H](NC(=O)Cc3cccs3)[C@H]2SC1 [cephalothin] | 0.91% (inactive) | 2.69% (inactive) | 1.37% (inactive) | -0.06% (inactive) | 1.33% (inactive)
14 | O=C(O)/C=C/c1ccc(Cn2ccnc2)cc1 [ozagrel] | 0.02% (inactive) | 3.28% (inactive) | 0.19% (inactive) | 0.75% (inactive) | -0.91% (inactive)
15 | CCCCCCCCCCCCCCCC(=O)C(F)(F)F | -1.4% (inactive) | 0.3% (inactive) | -10.8% (inactive) | -13.2% (inactive) | -0.25% (inactive)
16 | CCNC(=O)[C@@H]1CCCN1C(=O)[C@H](CCCNC(=N)N)NC(=O)[C@H](CC(C)C)NC(=O)[C@@H](CC(C)C)NC(=O)[C@H](Cc1ccc(O)cc1)NC(=O)[C@H](CO)NC(=O)[C@H](Cc1c[nH]c2ccccc12)NC(=O)[C@H](Cc1c[nH]cn1)NC(=O)[C@@H]1CCC(=O)N1 [leuprolide] | -3.75% (inactive) | 3.77% (inactive) | 3.45% (inactive) | 0.4% (inactive) | -1.48% (inactive)
17 | CO/N=C(\C(=O)N[C@@H]1C(=O)N2C(C(=O)OCOC(=O)C(C)(C)C)=C(C)CS[C@H]12)c1csc(N)n1 [cefetamet-pivoxil] | -1.77% (inactive) | -0.88% (inactive) | -2.82% (inactive) | -0.78% (inactive) | -2.04% (inactive)
18 | Cc1ncc(CO)c(C=O)c1O [pyridoxal] | 4.33% (inactive) | 2.21% (inactive) | 0.26% (inactive) | -1.64% (inactive) | 1.19% (inactive)
19 | Nc1ncnc2c1c(-c1ccc(Oc3ccccc3)cc1)nn2C1CCCC1 | 3.63% (inactive) | 1.32% (inactive) | 0.15% (inactive) | -0.21% (inactive) | -13.6% (inactive)

Row | SMILES | inhibition of SARS-CoV-2 cytopathic effect (1 nM) | inhibition of SARS-CoV-2 cytopathic effect (8.33 nM) | inhibition of SARS-CoV-2 cytopathic effect (100 nM) | inhibition of SARS-CoV-2 cytopathic effect (833.33 nM) | inhibition of SARS-CoV-2 cytopathic effect (10000 nM)
20 | CCC1(c2c[nH]cn2)Cc2ccccc2C1 [atipamezole] | 0.76% (inactive) | 2.54% (inactive) | 0.58% (inactive) | 2.4% (inactive) | 1.28% (inactive)
21 | CC(C(=O)O)c1ccc2c(c1)[nH]c1ccc(Cl)cc12 (stereo not given) [carprofen] | 4.44% (inactive) | 2.85% (inactive) | -6.45% (inactive) | 4.46% (inactive) | 3.76% (inactive)
22 | Nc1cccc(CNC(=O)c2ccc(Oc3ccc(OCc4cccc(F)c4)cc3)nc2)c1 | -2.39% (inactive) | -0.37% (inactive) | 0.75% (inactive) | 0.65% (inactive) | -2.15% (inactive)
23 | CCC(=O)OCC(=O)[C@@]1(OC(=O)CC)[C@@H](C)C[C@H]2[C@@H]3CCC4=CC(=O)C=C[C@]4(C)[C@@]3(F)[C@@H](O)C[C@@]21C | -0.73% (inactive) | 0.98% (inactive) | -1.61% (inactive) | 0.59% (inactive) | -0.08% (inactive)
24 | O=C(Nc1ccc(S(=O)(=O)Nc2nccs2)cc1)C(c1ccccc1)c1ccccc1 | -0.78% (inactive) | 3.67% (inactive) | 2.47% (inactive) | 2.29% (inactive) | -2.52% (inactive)
25 | C[C@H]1c2cccc(O)c2C(=O)C2=C(O)[C@]3(O)C(=O)C(C(N)=O)=C(O)[C@@H](N(C)C)[C@@H]3[C@@H](O)[C@@H]21 [doxycycline] | -1.68% (inactive) | -0.605% (inactive) | 0.42% (inactive) | 0.08% (inactive) | -0.76% (inactive)
26 | COC(=O)CC[C@@H]1N=C(c2ccccn2)c2cc(Br)ccc2-n2c(C)cnc21 [remimazolam] | 0.83% (inactive) | 1.12% (inactive) | 2.32% (inactive) | 0.51% (inactive) | -1.57% (inactive)
27 | C=C1/C(=C\C=C2/CCC[C@]3(C)[C@@H]([C@H](C)CCCC(C)C)CC[C@@H]23)C[C@@H](O)C[C@@H]1O [alfacalcidol] | 2.5% (inactive) | -0.82% (inactive) | -1.14% (inactive) | 0.53% (inactive) | -5.24% (inactive)
28 | Cc1c(-c2ccc(-c3ccccc3F)cc2)nc2ccc(F)cc2c1C(=O)O [brequinar] | 0.47% (inactive) | -5.34% (inactive) | -4.42% (inactive) | -4.61% (inactive) | -4.4% (inactive)
29 | COc1cc(OC)c(C(=O)CCCN2CCCC2)c(OC)c1 [buflomedil] | 1.62% (inactive) | 0.64% (inactive) | 4.02% (inactive) | 3.26% (inactive) | 1.28% (inactive)
30 | COc1cc2ncnc(Nc3ccc(Oc4ccccc4)cc3)c2cc1OC [SRC-kinase-inhibitor-I] | 14.1% (inactive) | 2.88% (inactive) | 0.56% (inactive) | -4.38% (inactive) | -9.32% (inactive)
31 | O=C(O)c1cc(C(=O)O)c(C(=O)N(Cc2cccc(Oc3ccccc3)c2)[C@H]2CCCc3ccccc32)cc1C(=O)O | 0.03% (inactive) | -0.1% (inactive) | -1.42% (inactive) | -0.62% (inactive) | 0.42% (inactive)
32 | C=C1C(=O)O[C@@H]2C[C@@]3(C)CCC[C@H](C)C3=C[C@H]12 [alantolactone] | -2.07% (inactive) | -0.06% (inactive) | -2.01% (inactive) | 1.03% (inactive) | 12.6% (inactive)
33 | Oc1ccc2ccccc2c1 [beta-naphthol] | -0.51% (inactive) | -1.33% (inactive) | 2.24% (inactive) | 5.34% (inactive) | 2.59% (inactive)
34 | O=C(NC(Cc1cc(=O)[nH]c2ccccc12)C(=O)O)c1ccc(Cl)cc1 (stereo not given) [rebamipide] | -0.87% (inactive) | 2.6% (inactive) | 4.52% (inactive) | 2.91% (inactive) | 1.77% (inactive)
35 | CNC(=O)c1nn(C)c2c1C(C)(C)Cc1cnc(Nc3ccc(N4CCN(C)CC4)cc3)nc1-2 | 0.32% (inactive) | 0.79% (inactive) | 1.17% (inactive) | -4.6% (inactive) | -10.3% (inactive)
36 | Cn1cc(-c2ccc3ncc(Cc4ccc5ncccc5c4)n3n2)cn1 | -4.59% (inactive) | -2.71% (inactive) | -1.81% (inactive) | 2.47% (inactive) | 3.49% (inactive)
37 | CCc1oc2ccccc2c1C(=O)c1cc(Br)c(O)c(Br)c1 [benzbromarone] | -1.45% (inactive) | 0.69% (inactive) | -2.5% (inactive) | -0.89% (inactive) | 0.48% (inactive)
38 | Oc1ccc(OC2CCCCO2)cc1 (stereo not given) [deoxyarbutin] | -1.9% (inactive) | -1.93% (inactive) | -0.6% (inactive) | 0.9% (inactive) | -0.71% (inactive)

From the supplement of paper PMC13380429
